{"source": "PubChem BioAssay (Tox21)", "note": "Inconclusive results are not listed. Calls of active or inactive are those of the source. Calls come from the whole dose curve; as a rule, active = well fitted activation curve with a large enough effect in the repeat runs; inconclusive = weak or mixed curves; inactive = flat fitted curve, though single readings scatter. % is set by controls: 0 for no effect and ±100 for the full control effect.", "data": [{"assay": "A CellTox Green Cytotoxicity Assay to monitor cytotoxicity in HEK293 cells - 24 hour (AID 1224875); note: nearly all actives have a fitted effect of over 45% in size", "settings": "CellTox Green fluorescence; series mostly up to 76.8 µM; activity change: at the top concentration", "from_the_text": "National Center for Advancing Translational Sciences [NCATS]\nNIH Chemical Genomics Center [NCGC]\nU.S. Environmental Protection Agency [EPA]\nNational Institutes of Environmental Health Sciences [NIEHS]\nNational Toxicology Program [NTP]\nCell-based models are critical for drug discovery. Determining the natural cytotoxic effects resulting from test compounds is an essential research activity. A CellTox Green Cytotoxicity Assay to monitor cytotoxicity in real time of continues cell culture during 40 hours of the compound treatment was used to screen Tox21 10K library compounds in Hek293 cells. CellTox Green Cytotoxicity Assay is a nonlytic, homogeneous, biofluorescent method to measure cytotoxicity in cell culture after experimental manipulation. The assay system uses a proprietary asymmetric cyanine dye that is excluded from viable cells but preferentially stains the dead cell's DNA. […] Viable cells produce no appreciable increases in fluorescence. Therefore, the fluorescence signal produced by the binding interaction with dead cell DNA is proportional to cytotoxicity.\nThe mixture of Hek293 cell suspension and reagents were dispensed at 600cells/6 ul/well in 1536-well tissue culture treated black solid bottom plates using a Multidrop dispenser. After the assay plates were incubated at a 37 C/5% CO2 incubator for 5 hours, 23 nL of compounds dissolved in DMSO, positive and negative controls was transferred to the assay plate by a pintool work station. The plates were incubated at 37 C for 40 hours. The fluorescence intensity were measured at 0h, 8h, 16h, 24h, 32h and 40h time points using ViewLux plate reader during compound treatment.", "values": [{"smiles": "O=C(O)/C=C(\\CC(=O)O)C(=O)O", "activity change": "1.5% [at 35.3 µM, hits give high values] (inactive)"}, {"smiles": "CCCCCCCCCCCCCCCC(=O)OC", "activity change": "-1.12% [at 15.8 µM, hits give high values] (inactive)"}, {"smiles": "O=C1Nc2ccccc2C1=O", "activity change": "21.4% (inactive)"}, {"smiles": "CCCCCCCCCCCBr", "activity change": "0.345% [at 35.3 µM, hits give high values] (inactive)"}, {"smiles": "CCCCC(O)/C=C(C)/C=C/C=C/C(=O)N1CCCC1=O", "note": "(stereo not given)", "activity change": "-12.5% [at 35.3 µM, hits give high values] (inactive)"}, {"smiles": "CCc1ncc(C)[nH]1", "activity change": "-3.47% (inactive)"}, {"smiles": "COCc1nnc(-c2ccc[n+]([O-])c2)n1-c1c(Cl)c(Cl)cc2[nH]c(=O)c(=O)[nH]c12", "activity change": "-9.62% (inactive)"}, {"smiles": "CC(C)(C)C(=O)NCCCC(=O)O", "activity change": "-16.5% [at 35.3 µM, hits give high values] (inactive)"}, {"smiles": "CC(CN1CC(=O)NC(=O)C1)N1CC(=O)NC(=O)C1", "note": "(stereo not given)", "activity change": "-8.26% (inactive)"}, {"smiles": "Cc1nc2ccc(Cl)cc2[nH]1", "activity change": "0.771% (inactive)"}, {"smiles": "OCCC(F)(F)C(F)(F)C(F)(F)C(F)(F)C(F)(F)C(F)(F)F", "activity change": "0.837% (inactive)"}, {"smiles": "COc1ccc(Cl)cc1C", "activity change": "-3.55% (inactive)"}, {"smiles": "C/C=C/C(=O)CCCC", "activity change": "-3.29% (inactive)"}, {"smiles": "CCCCC(CC)COC(=O)CC#N", "note": "(stereo not given)", "activity change": "-12.2% (inactive)"}, {"smiles": "CC(C)(C)c1ccc(N)cc1", "activity change": "11.7% (inactive)"}, {"smiles": "CCOC(=O)COc1ccc2c(C)c(CCN(CC)CC)c(=O)oc2c1Cl", "activity change": "-12.1% [at 35.3 µM, hits give high values] (inactive)"}, {"smiles": "CC(C)(Sc1cc(C(C)(C)C)c(O)c(C(C)(C)C)c1)Sc1cc(C(C)(C)C)c(O)c(C(C)(C)C)c1", "activity change": "-8.27% [at 35.3 µM, hits give high values] (inactive)"}, {"smiles": "c1coc(Cn2cccc2)c1", "activity change": "-0.149% (inactive)"}, {"smiles": "CNC(=O)c1c(I)c(NC(C)=O)c(I)c(C(=O)O)c1I", "activity change": "3.75% [at 35.3 µM, hits give high values] (inactive)"}, {"smiles": "N#Cc1ccccc1C#N", "activity change": "-7.47% (inactive)"}, {"smiles": "CCCCCCCOC(C)=O", "activity change": "23.2% (inactive)"}, {"smiles": "CC(=O)OC/C=C(/C)CCC=C(C)C", "activity change": "10.3% (inactive)"}, {"smiles": "COc1cc(OC)cc(OC)c1", "activity change": "-0.192% [at 35.3 µM, hits give high values] (inactive)"}, {"smiles": "CC(=O)SCC(CC(=O)c1ccc(C)cc1)C(=O)O", "note": "(stereo not given)", "activity change": "-4.94% [at 35.3 µM, hits give high values] (inactive)"}, {"smiles": "O=C1CCCc2c(O)cccc21", "activity change": "-14.6% [at 35.3 µM, hits give high values] (inactive)"}, {"smiles": "BrCCOc1ccccc1", "activity change": "11.4% (inactive)"}, {"smiles": "CC(=O)Oc1ccc(C(C)=O)cc1", "activity change": "8.6% (inactive)"}, {"smiles": "CN(C)c1ccncc1", "activity change": "-8.81% (inactive)"}, {"smiles": "O=C[C@@H](O)[C@H](O)[C@H](O)CO", "activity change": "-9.95% (inactive)"}, {"smiles": "C[C@@H](CN1CC(=O)NC(=O)C1)N1CC(=O)NC(=O)C1", "activity change": "0.979% [at 35.3 µM, hits give high values] (inactive)"}, {"smiles": "CCOC(=O)c1ccc(N(C)C)cc1", "activity change": "-3.58% (inactive)"}, {"smiles": "CCCc1ncc(C(=O)O)s1", "activity change": "-2.1% [at 35.3 µM, hits give high values] (inactive)"}, {"smiles": "O=P(O)(O)C(O)(Cc1cccnc1)P(=O)(O)O", "activity change": "-19.3% [at 35.3 µM, hits give high values] (inactive)"}, {"smiles": "COC(=O)/C=C(\\C)CCC=C(C)C", "activity change": "-1.88% (inactive)"}, {"smiles": "COc1cc(C(=O)NC2CCCNC2)cc(OC)c1OC", "note": "(stereo not given)", "activity change": "0.79% [at 35.3 µM, hits give high values] (inactive)"}, {"smiles": "C=CCN(CC=C)CC=C", "activity change": "-13.7% (inactive)"}, {"smiles": "CCCCCCCCC1CO1", "note": "(stereo not given)", "activity change": "-2.93% (inactive)"}, {"smiles": "NC[C@H]1O[C@H](O[C@H]2[C@H](O)[C@@H](O[C@H]3O[C@H](CO)[C@@H](O)[C@H](N)[C@H]3O)[C@H](N)C[C@@H]2N)[C@H](N)[C@@H](O)[C@@H]1O", "activity change": "0.657% [at 15.8 µM, hits give high values] (inactive)"}, {"smiles": "CC(C)c1cc(C(C)C)cc(C(C)C)c1", "activity change": "-0.218% (inactive)"}, {"smiles": "O=C1c2ccccc2C(=O)N1CO", "activity change": "-2.22% (inactive)"}]}]}
